The results in this text go back to PubChem BioAssay (Tox21).

Experiment [1] can be described thus: qHTS RealTime-Glo MT Cell Viability Assay in HepG2 cells - 8 hour (AID 1224873). Also: nearly all actives have a fitted effect of over 55% in size. Also: potency is read from the fitted curve at half-maximal effect. A digest of the protocol: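 HepG2 cells mixed with RealTime-Glo MT reagents (NanoLuc plus cell-permeant prosubstrate) were seeded at 600 cells/well, incubated 5 h at 37 C/5% CO2, then pinned with compounds in DMSO; nonlytic luminescence tracked viability during 40 h treatment.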
On the technique in general: In qHTS, concentration-response curves come from the screen itself.

Experiment [2] in a line: qHTS RealTime-Glo MT Cell Viability Assay in HEK293 cells - 40 hour (AID 1224874). Also: nearly all actives have a fitted effect of over 50% in size. Also: potency is read from the fitted curve at half-maximal effect. The conditions noted are these: RealTime-Glo luminescence; max response: stronger effect = lower value. A digest of the protocol:
(§1)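 Kinetic, non-lysing viability readout. Seed HEK293 (600/well) with reagent, incubate 5 h at 37 C/5% CO2, pin 23 nL compound in DMSO, incubate at 37 C, read luminescence at 0, 8, 16, 24, 32, 40 h.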

The nature of experiment [3]: A CellTox Green Cytotoxicity Assay to monitor cytotoxicity in HEK293 cells - 24 hour (AID 1224875). Also: nearly all actives have a fitted effect of over 45% in size. Also: potency is read from the fitted curve at half-maximal effect. As to activity change: series mostly up to about 77 µM. A digest of the protocol:
(§2)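 Real-time, in one plate: 600 HEK293 cells/well with dead-cell DNA dye, pinned compound after 5 h, 37 C incubation over 40 h; viable cells give no appreciable fluorescence.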

Experiment [4] is described as follows: A CellTox Green Cytotoxicity Assay to monitor cytotoxicity in HepG2 cells - 16 hour (AID 1224876). Also: nearly all actives have a fitted effect of over 45% in size. Also: potency is read from the fitted curve at half-maximal effect. In a few lines:
(§3)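 Cytotoxicity was tracked as dead-cell DNA fluorescence in HepG2 cells treated with test compounds at 37 C; each time-point value comes from one kinetic series spanning 0, 8, 16, 24, 32 and 40 h.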

Experiment [5] can be described thus: qHTS RealTime-Glo MT Cell Viability Assay in HepG2 cells - 32 hour (AID 1224877). Also: nearly all actives have a fitted effect of over 55% in size. Also: potency is read from the fitted curve at half-maximal effect. In a few lines: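 Real-time, nonlytic viability: 600 HepG2 cells/well mixed with NanoLuc enzyme plus prosubstrate; 5 h settle, compound (DMSO) added by pintool; luminescence monitored over 40 h at 37 C.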
Experiment [6] can be described thus: A CellTox Green Cytotoxicity Assay to monitor cytotoxicity in HepG2 cells - 24 hour (AID 1224878). Also: nearly all actives have a fitted effect of over 45% in size. Also: potency is read from the fitted curve at half-maximal effect. A digest of the protocol: as §3
Experiment [7] can be described thus: A CellTox Green Cytotoxicity Assay to monitor cytotoxicity in HepG2 cells - 40 hour (AID 1224879). Also: nearly all actives have a fitted effect of over 40% in size. Also: potency is read from the fitted curve at half-maximal effect. A digest of the protocol:
as §3

Experiment [8] is described as follows: qHTS RealTime-Glo MT Cell Viability Assay in HEK293 cells - 0 hour (AID 1224880). Also: top concentration of the series differs between compounds; nearly all actives have a fitted effect of over 45% in size. A digest of the protocol: as §1
The nature of experiment [9]: A CellTox Green Cytotoxicity Assay to monitor cytotoxicity in HEK293 cells - 32 hour (AID 1224881). Also: nearly all actives have a fitted effect of over 40% in size. Also: potency is read from the fitted curve at half-maximal effect. In a few lines: as §2
Experiment [10] is described as follows: A CellTox Green Cytotoxicity Assay to monitor cytotoxicity in HepG2 cells - 0 hour (AID 1224882). Also: nearly all actives have a fitted effect of over 35% in size. Also: potency is read from the fitted curve at half-maximal effect. In a few lines: as §3

Several values for one entry are separate records, joined by “and”; a condition that tells them apart may be missing. Equal values may be shown once. Inconclusive results are not listed. Some compounds were tested as several samples or in several runs, with calls that do not always agree. Activity calls are given as the source filed them. Calls follow the shape of the dose curve; as a rule, active = well fitted curve in the direction sought with a large enough effect in the repeat runs; inconclusive = weak or mixed curves; inactive = no such curve, though single readings can be large; an effect the other way counts as inactive or inconclusive.
% is scaled to controls: 0 for no effect and ±100 for the full control effect.

Take `c1ccc2c(c1)-c1cccc3c1c-2cc1ccccc13`: the Potency entry in experiment [1], in experiment [3], in [4], in experiment [5], in [6] and in experiment [8] was “inactive” throughout. The Potency result in [9] and in [10] was “inactive” each time. The max response in experiment [2] was 1.04% (inactive). Moreover, in experiment [7], the Potency is 1.91 µM (active) and inactive.
As for `Cc1cccc(O)c1C`, the Potency entry in [1], in experiment [3], in experiment [4], in experiment [5], in experiment [6] and in experiment [7] was “inactive” each time. Besides, the Potency result in [8], in experiment [9] and in [10] was “inactive” in each case. In addition, in [2], the max response is -0.0816% (inactive) and -5.42% (inactive).
For `c1cc(C(c2ccc(OCC3CO3)cc2)C(c2ccc(OCC3CO3)cc2)c2ccc(OCC3CO3)cc2)ccc1OCC1CO1` (stereo not drawn), the Potency result in experiment [1], in experiment [3], in experiment [4], in [5], in experiment [6] and in [7] was “inactive” throughout. Besides, the Potency result in experiment [8], in experiment [9] and in [10] was “inactive” throughout. Besides, the max response in [2] is -1.63% (inactive).
For the molecule `c1ccc2cc3c(ccc4ccccc43)cc2c1`, the Potency result in experiment [1], in experiment [3], in [4], in experiment [5], in [6] and in [8] was “inactive” in each case. In addition, the Potency entry in experiment [9] and in [10] was “inactive” throughout. In addition, the max response in experiment [2] is 0.679% (inactive). In [7], the Potency is 21.9 µM (active) and inactive.
`Oc1c(Cl)cc(Cl)c(Cl)c1Cc1c(O)c(Cl)cc(Cl)c1Cl`: the Potency result in experiment [1], in experiment [8] and in experiment [10] was “inactive” throughout. The Potency in experiment [2] is 2.45 µM (active) and 3.89 µM (active); in experiment [5], “inactive and 21.9 µM (active)”; in experiment [6], “inactive and 38.9 µM (active)”; in [7] it was 21.8 µM (active) and 38.9 µM (active); in experiment [9], 54.8 µM (active) and 49 µM (active) and inactive.
For the molecule `CC(=O)CC(=O)Nc1ccc2[nH]c(=O)[nH]c2c1`, the max response in experiment [2] is -1.76% (inactive). In addition, the Potency result in [3], in [4], in experiment [5], in [6], in experiment [7] and in [8] was “inactive” each time. For the same molecule, the Potency result in experiment [9] and in experiment [10] was “inactive” in each case.
On to `NC(N)=Nc1nc(CSCC/C(N)=N/S(N)(=O)=O)cs1`, for which the Potency entry in experiment [1], in [3], in experiment [5], in experiment [7], in experiment [8] and in experiment [9] was “inactive” in each case. In [10], the Potency result is “inactive”. For the same molecule, in experiment [2], the max response is -7.2% (inactive) and 0.8% (inactive). The Potency in [6] was 3.89 µM (active) and inactive.
As to `CCC(=O)/C=C/C1C(C)=CCCC1(C)C` (stereo not drawn), the Potency entry in [1], in experiment [4], in experiment [5], in experiment [6], in experiment [7] and in experiment [8] was “inactive” each time. In experiment [10], the Potency result is “inactive”. Moreover, the max response in experiment [2] was -21.5% (inactive) and 0.0714% (inactive). Moreover, in experiment [9], the Potency was 49.1 µM (active) and inactive.
For `CC(=O)Nc1ccc(C(=O)CCl)cc1`, the Potency in experiment [2] was 21.9 µM (active); in [5], “inactive and 21.9 µM (active)”; in [6] it was “inactive and 21.9 µM (active)”; in experiment [7], “inactive and 19.5 µM (active)”; in [9], “inactive and 15.5 µM (active)”. Also, the max response in [2] was 19.7% (inactive). For the same molecule, the Potency result in experiment [4] and in experiment [8] was “inactive” throughout.
Consider `CCOc1ccccc1C(N)=O`, for which the Potency entry in experiment [1], in experiment [3], in experiment [5], in experiment [6], in experiment [7] and in experiment [8] was “inactive” in each case. Besides, the Potency entry in [9] and in experiment [10] was “inactive” in each case. For the same molecule, the max response in [2] is -15.3% (inactive) and 4.4% (inactive).
For the molecule `Cc1cccc([N+](=O)[O-])c1C(=O)O`, the Potency entry in [1], in experiment [3], in experiment [5], in experiment [6], in experiment [7] and in [8] was “inactive” each time. The Potency result in [9] and in [10] was “inactive” in each case. Moreover, the max response in experiment [2] is -0.164% (inactive).
Take `OCCN1CCNCC1`: the Potency entry in experiment [1], in experiment [3], in [5], in [6], in experiment [7] and in experiment [8] was “inactive” in each case. In addition, the Potency entry in [9] and in [10] was “inactive” throughout. In addition, the Potency in [2] is 7.9 µM (active).
`CC(C)(c1ccccc1)c1ccc(Nc2ccc(C(C)(C)c3ccccc3)cc2)cc1`: the max response in experiment [2] was -27.1% (inactive) and -13.6% (inactive). Further, the Potency result in experiment [3], in experiment [4], in experiment [5], in [6], in experiment [7] and in experiment [8] was “inactive” in each case. In addition, the Potency result in experiment [9] is “inactive”.
`CCCCC(CC)COC(=O)CC(C(=O)OCC(CC)CCCC)S(=O)(=O)O` (stereo not drawn): the Potency entry in [1], in experiment [5] and in [8] was “inactive” each time. Also, the Potency was 21.9 µM (active) in experiment [3]; 33.4 µM (active) and 38.9 µM (active) in experiment [4]; 42 µM (active) and 38.9 µM (active) in experiment [6]; 42 µM (active) and 43.6 µM (active) in experiment [7]; 21.9 µM (active) in [9].
`c1ccc2n[nH]nc2c1`: the max response in [2] is 10.2% (inactive) and 5.87% (inactive). For the same molecule, the Potency result in experiment [3], in [4], in experiment [5], in [6], in experiment [7] and in experiment [8] was “inactive” in each case. Besides, in [9], the Potency result is “inactive”.
For the molecule `CCN(CC)CCOc1ccc(/C(=C(\Cl)c2ccccc2)c2ccccc2)cc1`, the Potency is 31.6 µM (active) in experiment [1]; 12.6 µM (active) and 19 µM (active) in [2]; 31.6 µM (active) and 23.9 µM (active) in experiment [3]; 19.9 µM (active) and 23.9 µM (active) in experiment [5]; 19.9 µM (active) and 21.3 µM (active) in [6]; 17.7 µM (active) and 16.9 µM (active) in experiment [7]. In addition, in experiment [9], the Potency is 28.1 µM (active) and 23.9 µM (active). The Potency entry in experiment [8] and in [10] was “inactive” each time.
`CC(=O)N[C@@H](CS)C(=O)O`: in [2], the max response was 3.06% (inactive) and 6.4% (inactive). Moreover, the Potency entry in experiment [3], in experiment [4], in [5], in experiment [6], in experiment [7] and in experiment [8] was “inactive” each time. Also, the Potency result in experiment [9] and in experiment [10] was “inactive” each time.
As for `O=C1OC2(c3ccc(O)cc3Oc3cc(O)ccc32)c2ccccc21`, the max response in experiment [2] is 12.3% (inactive) and -17.2% (inactive). For the same molecule, the Potency in experiment [3] was 692 nM (active) and 1.07 µM (active); in experiment [4], 616 nM (active) and 301 nM (active); in experiment [6], 616 nM (active) and 301 nM (active); in experiment [7] it was 616 nM (active) and 301 nM (active); in [9], 692 nM (active) and 1.2 µM (active); in experiment [10], 1.55 µM (active) and 301 nM (active). For the same molecule, the Potency entry in [5] and in experiment [8] was “inactive” each time.
As for `O=C(Nc1ccccc1SSc1ccccc1NC(=O)c1ccccc1)c1ccccc1`, the Potency entry in experiment [1], in [3], in experiment [4] and in experiment [8] was “inactive” each time. Moreover, the Potency entry in [5] is “inactive and 49 µM (active)”; in experiment [6] it was “inactive and 54.9 µM (active)”; in experiment [7], 49 µM (active).
With `CCCCCCCCCCCCCCCCCl`, in [2], the max response is 0.0293% (inactive). The activity change in experiment [3] is 8.22% [at 15.8 µM, stronger effect = higher value] (inactive). For the same molecule, the cytotoxicity increase in experiment [4] was 3.3% [at 15.8 µM] (inactive); in experiment [7], 1.26% [at 15.8 µM] (inactive); in experiment [9] it was 8.79% [at 15.8 µM] (inactive). Moreover, the activity change, negative = cytotoxic in experiment [5] is 6.67% [at 15.8 µM] (inactive). For the same molecule, the values for the cytotoxicity in experiment [6] and in [10] were 2.62% [at 15.8 µM] (inactive) and 7.68% [at 15.8 µM] (inactive), respectively. The activity change, negative = cytotoxicity in experiment [8] is 2.19% [at 15.8 µM] (inactive).
Turning to `CN1C(=O)c2ccc([N+](=O)[O-])cc2C1=O`, the Potency result in [1], in [3], in experiment [5], in [6], in experiment [7] and in experiment [8] was “inactive” in each case. Also, the Potency result in [9] and in [10] was “inactive” in each case. Further, in experiment [2], the max response is 0.763% (inactive).
In the case of `CCN(CC)C(=O)Nc1ccc(OCC(O)CNC(C)(C)C)c(C(C)=O)c1` (stereo not drawn), the max response in experiment [2] was 1.66% (inactive). Further, the Potency entry in experiment [3], in experiment [4], in [5], in [6], in experiment [7] and in experiment [8] was “inactive” each time. Besides, the Potency result in experiment [9] is “inactive”.
In the case of `O=C1NCC2(CCN(CCc3ccccc3)CC2)O1`, in experiment [2], the max response was 2.88% (inactive). Also, the Potency entry in [3], in experiment [4], in [5], in experiment [6], in experiment [7] and in [8] was “inactive” throughout. The Potency result in [9] and in experiment [10] was “inactive” each time.
